Results filed as inconclusive are left out. A call without a number means that no potency is given here. Unmarked numbers belong to inactive results. Activity calls are given as the source filed them. Calls come from the whole dose curve; as a rule, active = well fitted activation curve with a large enough effect; inconclusive = small, poorly fitted or top-dose-only effect; inactive = no such curve, though single readings can be large or run the other way.
The compounds below were run against Rap guanine nucleotide exchange factor 4 (Homo sapiens) (UniProt Q8WZA2) (assay: Confirmatory qHTS for agonist of cAMP-regulated guanine nucleotide exchange factor 4 (EPAC2) (AID 1645884;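 note: nucleotide exchange releases bodipy-GDP from Rap1 and this lowers its fluorescence; nearly all actives have a fitted effect of over 65% in size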)). Details: EPAC2 GEF activity, Rap1B-BODIPY-GDP fluorescence; series mostly up to 154 µM.
Rap guanine nucleotide exchange factor 4 (Homo sapiens), sequence (Q8WZA2 whole entry, looked up): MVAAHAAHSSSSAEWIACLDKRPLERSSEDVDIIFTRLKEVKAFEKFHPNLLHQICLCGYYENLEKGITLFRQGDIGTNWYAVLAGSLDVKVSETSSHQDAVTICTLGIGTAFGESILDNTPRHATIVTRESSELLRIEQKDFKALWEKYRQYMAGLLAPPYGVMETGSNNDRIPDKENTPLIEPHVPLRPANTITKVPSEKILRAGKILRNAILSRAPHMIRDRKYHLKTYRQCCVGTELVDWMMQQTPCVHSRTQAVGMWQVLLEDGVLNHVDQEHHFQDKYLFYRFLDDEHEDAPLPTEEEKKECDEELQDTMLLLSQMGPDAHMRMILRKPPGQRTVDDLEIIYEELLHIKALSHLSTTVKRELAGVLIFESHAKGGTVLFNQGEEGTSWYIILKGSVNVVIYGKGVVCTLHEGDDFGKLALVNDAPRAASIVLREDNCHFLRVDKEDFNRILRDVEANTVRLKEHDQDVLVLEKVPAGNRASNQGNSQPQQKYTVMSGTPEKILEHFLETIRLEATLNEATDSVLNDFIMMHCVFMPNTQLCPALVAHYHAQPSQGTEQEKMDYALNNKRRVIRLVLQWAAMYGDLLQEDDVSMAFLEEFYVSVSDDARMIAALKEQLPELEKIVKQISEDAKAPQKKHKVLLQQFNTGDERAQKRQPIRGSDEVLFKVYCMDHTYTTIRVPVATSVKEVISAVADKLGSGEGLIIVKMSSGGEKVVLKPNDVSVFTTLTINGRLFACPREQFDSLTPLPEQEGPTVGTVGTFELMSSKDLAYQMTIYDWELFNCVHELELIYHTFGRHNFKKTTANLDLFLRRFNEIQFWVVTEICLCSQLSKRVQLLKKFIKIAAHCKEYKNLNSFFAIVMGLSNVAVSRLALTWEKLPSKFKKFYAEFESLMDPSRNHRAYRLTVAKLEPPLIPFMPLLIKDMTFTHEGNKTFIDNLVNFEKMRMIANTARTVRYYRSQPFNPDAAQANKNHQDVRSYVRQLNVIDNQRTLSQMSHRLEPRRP
Potency is the fitted concentration of half-maximal effect.

Compound	activation	Potency
O=C1NC(=O)N(c2cccc(Cl)c2)C(=O)/C1=C\c1ccc(Sc2nc3ccccc3[nH]2)o1	5.77% [at 17.1 µM, percent relative to cAMP agonist control]	–
CCOC(=O)[C@]12Cc3ccc(C)cc3[C@H]1N(C1CCCCC1)C(=O)c1cc(OC)ccc12	–	inactive
O=C1Nc2ccccc2/C1=C/c1nc2ccccc2c(=O)n1-c1ccc(O)cc1	2.57% [at 17.1 µM, percent relative to cAMP agonist control]	–
CCOC(=O)[C@]12Cc3ccsc3[C@H]1N(Cc1ccccc1)C(=O)c1ccccc12	–	inactive
CCCNC(=O)N1[C@H]2CC[C@@H]1C(C(=O)OC)=C(c1ccc(F)cc1OCc1ccccc1)C2	–	inactive
COc1ccc(C(=O)C2CN(C)CC2c2ccc(Cl)cc2)cc1 (centres undefined)	2.15% [at 17.1 µM, percent relative to cAMP agonist control]	–
COc1ccc(N2C(=O)NC(=O)/C(=C/c3ccc([N+](=O)[O-])s3)C2=O)cc1	–	inactive
COc1ccc(C(SCC(NC(=O)OCc2ccccc2)C(=O)O)c2ccc(OC)cc2)cc1 (centres undefined)	–	inactive
CCOC(=O)[C@]12Cc3cc(Cl)ccc3[C@H]1N(C1CCCCC1)C(=O)c1ccccc12	–	inactive
CCOC(=O)[C@]12Cc3cc(C)ccc3[C@H]1N(Cc1ccccc1)C(=O)c1ccccc12	–	inactive
O=c1[nH]c(O)c(C=Nc2ccccc2Sc2ccccc2)c(=O)[nH]1	–	inactive
CCOC(=O)c1cc(CC)sc1/N=C/c1c(O)[nH]c(=S)[nH]c1=O	–	100 µM (active)
CCCCn1c(NS(=O)(=O)c2ccc(C)cc2)c(C(=O)OCC)c2nc3ccccc3nc21	–	inactive
CCCCNC(=O)c1c(N)n(CCCOC)c2nc3ccccc3nc12	–	inactive
CC[C@@H]1c2ccccc2[C@@H]2CC[C@H]1N2c1ccccc1	4.18% [at 17.1 µM, percent relative to cAMP agonist control]	–
Cc1cc(/C=C2\C(=O)NC(=O)N(c3ccc(Cl)cc3)C2=O)c(C)n1-c1sc2c(c1C#N)CCCC2	3.87% [at 17.1 µM, percent relative to cAMP agonist control]	–
CC1=C(O)C(=O)C=C2C1=CC=C1C2(C)CCC2(C)C3CC(C)(C(=O)O)CCC3(C)CCC12C (centres undefined)	–	inactive
CCc1nc2ccccc2c(=O)n1-c1ccccc1OC	–	inactive
CCOC(=O)[C@]12Cc3cc(C)ccc3[C@H]1N(C1CCCCC1)C(=O)c1ccccc12	4.83% [at 17.1 µM, percent relative to cAMP agonist control]	–
COc1ccc(-n2c(O)c(/C=C3\C=Nc4ccc(Br)cc43)c(=O)[nH]c2=O)c(OC)c1	–	inactive
Nc1c(C(=O)Nc2ccc(Br)cc2F)sc2nc3c(cc12)N1CCC3CC1	–	inactive
Cc1ccc(N2C(=O)NC(=O)/C(=C\C=C\c3ccco3)C2=O)cc1C	–	inactive
CCOC(=O)[C@]12Cc3ccccc3[C@H]1N(C1CCCCC1)C(=O)c1cc(OC)ccc12	–	inactive
COC1C(OC(=O)c2ccc(C)[nH]2)C(O)C(Oc2ccc3c(O)c(NC(=O)c4ccc(O)c(CC=C(C)C)c4)c(=O)oc3c2Cl)OC1(C)C (centres undefined)	–	inactive
CC(C)C/C(=N/O)c1cn(C)c2ccccc12	–	inactive
COC(=O)c1cn(C(=O)c2cccc3ccccc23)c2ccccc12	–	inactive
O=[N+]([O-])c1ccc(N2CCOCC2)c2c1no[n+]2[O-]	–	inactive
COC(=O)c1cn(Cc2ccc(F)cc2)c2ccccc12	–	inactive
COC(=O)C1C2c3ccccc3C(c3ccccc32)C1(C)C(=O)OC (centres undefined)	9.42% [at 17.1 µM, percent relative to cAMP agonist control]	–
